Measurements taken from PubChem BioAssay (NCATS).
Inconclusive results are not listed. Calls of active or inactive are those of the source. The call rests on the fitted dose curve; in most records, active means well fitted cell-killing curve with a large enough effect; inconclusive means small, poorly fitted or top-dose-only effect, or effect the other way; inactive means no such curve, though single readings can be large or run the other way.

test: Quantitative High-Throughput drug screen in 47 multiple myeloma cell lines against the NCATS MIPE library collection: Delta47_JCRB cell viability assay (AID 1918925; further: nearly all actives have a fitted effect of over 45% in size); details: Delta47 myeloma viability, CellTiter-Glo ATP, 48 h; series mostly up to 45.8 µM
Description: PI: Beverly A. Mock Ph.D.
Laboratory of Cancer Biology and Genetics,
Center for Cancer Research, National Cancer Institute,
National Institute of Health, Bethesda, Maryland
Drug resistance and disease progression are common in multiple myeloma (MM) patients, underscoring the need for new therapeutic combinations. […] We hypothesized that effective combinations would reduce MYC expression and enhance p16 activity. […] These preclinical data identify potentially useful drug combinations for evaluation in drug-resistant MM and reveal potential mechanisms of combined drug sensitivity.
Described herein is the primary MIPE qHTS used to cherrypick compounds. Validated compounds were then further tested for potential synergistic activiy.
[1] Peat TJ, Gaikwad SM, Dubois W, Gyabaah-Kessie N, Zhang S, Gorjifard S, Phyo Z, Andres M, Hughitt VK, Simpson RM, Miller MA, Girvin AT, Taylor A, Williams D, D'Antonio N, Zhang Y, Rajagopalan A, Flietner E, Wilson K, Zhang X, Shinn P, Klumpp-Thomas C, McKnight C, Itkin Z, Chen L, Kazandijian D, Zhang J, Michalowski AM, Simmons JK, Keats J, Thomas CJ, Mock BA. Drug combinations identified by high-throughput screening promote cell cycle transition and upregulate Smad pathways in myeloma. Cancer Lett. 2023 Aug 1;568:216284. doi: 10.1016/j.canlet.2023.216284. Epub 2023 Jun 24. PMID: 37356470; PMCID: PMC10408729.
SEQUENCE No. (e.g., 1, 2, 3, etc.); […] (e.g., Cells, Incubation, Reagent, etc.); VALUE and DESCRIPTION.
1; Cells; 5 uL; white, solid bottom 1536-well Greiner assay plate.
2; Compounds; 23 nL; Kalypsis pin tool (Wako USA) equipped with a 1536-well pin head to transfer to the assay plates.
3; Incubation; 48 hours; 37C incubation.
4; Reagent;5uL; CellTiter Glo (Promega).
5; Detector; 425V; Luminescence; Viewlux PerkinElmer.
NOTES (numbers refer to Sequence numbers above)
1. The cell-based screening methods employed in this study were like those previously published. Briefly, the corresponding myeloma cell lines were screened in 1,536-well plates with 500 cells, 5-uL per well for inhibition of cell viability (assessed by measuring ATP levels with CellTiterGlo).
2. NCATS MIPE 4.0 library of approved and investigational drugs were added using the Kalypsis pin tool. Wells treated with DMSO only for 100% viability and media only wells for 0% viability were used as controls.
3. The assay plates were covered and incubated for 48 hours in a 37C, 5% CO2 incubator with controlled humidity.
4. After 48 hours, CellTilter-GloTM luminescent substrate mix (Promega) reagent was added to the assay plate and plates we incubated for 5 min at room temperature.
5. Signal was measured as median relative luminescence units on a ViewLux (PerkinElmer) multiplate reader.
[1] Heske CM, Davis MI, Baumgart JT, Wilson K, Gormally MV, Chen L, Zhang X, Ceribelli M, Duveau DY, Guha R, Ferrer M, Arnaldez FI, Ji J, Tran HL, Zhang Y, Mendoza A, Helman LJ, Thomas CJ. Matrix Screen Identifies Synergistic Combination of PARP Inhibitors and Nicotinamide Phosphoribosyltransferase (NAMPT) Inhibitors in Ewing Sarcoma. Clin Cancer Res. 2017 Dec 1;23(23):7301-7311. doi: 10.1158/1078-0432.CCR-17-1121. Epub 2017 Sep 12. PMID: 28899971; PMCID: PMC6636827.
Potency means the concentration at half of the fitted maximal effect.

SMILES	Potency
CC(=O)NC(CS)C(=O)O (stereo not given)	inactive
C=CCNC1=C2C[C@@H](C)C[C@H](OC)[C@@H](O)[C@@H](C)C=C(C)[C@H](OC(N)=O)[C@@H](OC)C=CC=C(C)C(=O)NC(=CC1=O)C2=O	1.05 µM (active)
CCS(=O)(=O)Nc1ccc2[nH]c(O)c(C(=Nc3ccc(CN4CCCCC4)cc3)c3ccccc3)c2c1	0.0526 µM (active)
Cc1cnc(Nc2ccc(N3CCN(C)CC3)cc2)nc1Nc1cccc(S(=O)(=O)NC(C)(C)C)c1	1.48 µM (active)
COc1cccc2c1C(=O)c1c(O)c3c(c(O)c1C2=O)C[C@@](O)(C(=O)CO)C[C@H]3O[C@H]1C[C@H](N)[C@H](O)[C@H](C)O1	0.148 µM (active)
C=Cc1c(C)c2cc3nc(cc4[nH]c(cc5nc(cc1[nH]2)C(C)=C5CCC(=O)O)c(CCC(=O)OC)c4C)[C@@]1(C)C3=CC=C(C(=O)OC)[C@H]1C(=O)OC	0.132 µM (active)
O=C1NC(=O)C(=Cc2ccc3nccc(-c4ccncc4)c3c2)S1	0.0332 µM (active)
COc1ccc(C(C)=O)c(O)c1	inactive
CCc1ccc(C(=O)Nc2cc(CN3CCN(C)CC3)cc(C(F)(F)F)c2)cc1C#Cc1cnc2ccnn2c1	13.2 µM (active)
O=C1NC(=O)[C@@H](c2cn3c4c(cccc24)CCC3)[C@H]1c1c[nH]c2ccccc12	0.235 µM (active)
FC(F)c1nc2ccccc2n1-c1nc(N2CCOCC2)nc(N2CCOCC2)n1	0.0662 µM (active)
Cn1c(Nc2ccc(C(F)(F)F)cc2)nc2cc(Oc3ccnc(-c4ncc(C(F)(F)F)[nH]4)c3)ccc21	0.662 µM (active)
OCCN1C[C@H](O)[C@@H](O)[C@H](O)[C@@H]1CO	inactive
CNC(=O)c1ccc(Nc2cc(Nc3ccccc3S(=O)(=O)C(C)C)c3cc[nH]c3n2)nc1	0.662 µM (active)
O=C(O)[C@H](CC(=O)N1C[C@@H]2CCCC[C@H]2C1)Cc1ccccc1	inactive
COc1cccc2c1C(=O)c1c(O)c3c(c(O)c1C2=O)C[C@@](O)(C(C)=O)C[C@H]3O[C@H]1C[C@H](N)[C@H](O)[C@H](C)O1	0.0418 µM (active)
O=C1NC(O)CCN1[C@@H]1O[C@H](CO)[C@H](O)[C@H]1O (stereo not given in full)	inactive
COc1cc(CCc2cc(NC(=O)c3ccc(N4C[C@@H](C)N[C@@H](C)C4)cc3)n[nH]2)cc(OC)c1	14.8 µM (active)
CCCc1nc(C(C)(C)O)c(C(=O)O)n1Cc1ccc(-c2ccccc2-c2nn[nH]n2)cc1	inactive
COC(=O)C=CC(=O)OC	1.32 µM (active)

SMILES	Potency
CC1(C)CC(O)CC(C)(C)N1[O]	inactive
Cn1cc(C=CC(=O)c2cccc(F)c2)cc1C=CC(=O)NO	18.7 µM (active)
CC(C)c1cc(C(C)C)c(CC(=O)NS(=O)(=O)Oc2c(C(C)C)cccc2C(C)C)c(C(C)C)c1	inactive
CCOc1cc2c(c(F)c1OCC)C(=N)N(CC(=O)c1cc(N3CCOCC3)c(OC)c(C(C)(C)C)c1)C2	14.8 µM (active)
C[N+]1(C)[C@@H]2C[C@@H](OC(=O)C(O)(c3cccs3)c3cccs3)C[C@H]1[C@@H]1O[C@@H]12	inactive
C=CCNc1c(O)cc2c(O)c1C[C@@H](C)C[C@H](OC)[C@@H](O)[C@@H](C)C=C(C)[C@H](OC(N)=O)[C@@H](OC)C=CC=C(C)C(=O)N2	0.469 µM (active)
C[C@@H]1CC[C@@]2(OC1)OC1CC3C4CC=C5CC(O)CCC5(C)C4CCC3(C)C1[C@@H]2C (stereo not given in full)	inactive
CO[C@@H]1[C@@H](O)[C@H](O)[C@@H](n2c3c(Cl)cccc3c3c4c(c5c6cccc(Cl)c6[nH]c5c32)C(=O)NC4=O)O[C@@H]1CO	0.59 µM (active)
Cc1[nH]c(C=C2C(=O)Nc3ccccc32)c(C)c1CCC(=O)O	4.69 µM (active)
COc1cc(C)c(Sc2cnc(NC(=O)c3ccc(CNC(C)C(C)(C)C)cc3)s2)cc1C(=O)N1CCN(C(C)=O)CC1 (stereo not given)	2.09 µM (active)
CN[C@H]1[C@@H](O)[C@@H]2O[C@@H]3O[C@H](C)CC(=O)[C@]3(O)O[C@@H]2[C@@H](NC)[C@H]1O	1.18 µM (active)
CCOC(=O)[C@@H](N)Cc1ccc(-c2cc(O[C@H](c3ccc(Cl)cc3-n3ccc(C)n3)C(F)(F)F)nc(N)n2)cc1	23.5 µM (active)
CC(=O)N1CCN(c2ccc(OCc3nn(C)c(C)c3-c3cccc4c(CCCOc5cccc6ccccc56)c(C(=O)O)n(Cc5cccnc5)c34)cc2)CC1	0.332 µM (active)
Cc1cc(Nc2ncc3c(n2)N(C)C(=O)N(c2cc(NC(=O)c4cccc(C(F)(F)F)c4)ccc2C)C3)n(C)n1	0.209 µM (active)
Oc1cc(-c2nc(-c3ccccc3)[nH]c2-c2ccncc2)ccc1Cl	4.69 µM (active)
CC(=O)O[C@]1(C(C)=O)CC[C@H]2[C@@H]3C=C(C)C4=CC(=O)CC[C@]4(C)[C@@H]3CC[C@@]21C	8.33 µM (active)
NC(=O)Nc1cc(-c2ccc(CN3CCOCC3)cc2)sc1C(N)=O	2.09 µM (active)
O=C1NCCc2[nH]c(-c3ccncc3)cc21	2.96 µM (active)
CCNC(=O)c1cc2c(-c3cc(OCCN4CCCC4)c(Cl)cc3Cl)nc(N)nc2s1	1.05 µM (active)
COc1cccc2c1C(=O)c1c(O)c3c(c(O)c1C2=O)C[C@@](O)(C(=O)CO)C[C@@H]3O[C@H]1C[C@H](N)[C@H](OC2CCCCO2)[C@H](C)O1 (stereo not given in full)	0.833 µM (active)
